According to PubChem BioAssay (NCATS):
Records with an inconclusive call do not appear. Entries that show only a call come without a potency. Activity calls are given as the source filed them. Calls follow the shape of the dose curve; as a rule, active = well fitted curve in the direction sought with a large enough effect; inconclusive = small, poorly fitted or top-dose-only effect, or another doubt; inactive = no such curve, though single readings can be large; an effect the other way counts as inactive or inconclusive.

Tests used:
[1] = qHTS of pediatric cancer cell lines to identify multiple opportunities for drug repurposing: Confirmatory screen for NB1643 cells (AID 1347109); also: nearly all actives have a fitted effect of over 45% in size; also: potency is read from the fitted curve at half-maximal effect
Outline: (§1)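 Viability after 48 h compound treatment at 37C, 500-1,000 cells/well, read as ATP luminescence with CellTiter-Glo. Primary screens used 11-point (MIPE, 0.78 nM-46 µM) or 8-point (NPC, 0.59 nM-46 µM) final concentrations; follow-up screens used 11-point dilutions.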

[2] = qHTS of pediatric cancer cell lines to identify multiple opportunities for drug repurposing: Confirmatory screen for SK-N-MC cells (AID 1347111);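 also: cells exposed to compound for 48 h before the readout; nearly all actives have a fitted effect of over 70% in size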; also: potency is read from the fitted curve at half-maximal effect
Outline: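 SK-N-MC cells at 500-1,000 cells/well in growth media were pre-incubated 5 h, then exposed to compounds at 11-point dilutions for 48 h at 37 degrees C, 5% CO2. Viability was read as CellTiter-Glo luminescence.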

[3] = qHTS of pediatric cancer cell lines to identify multiple opportunities for drug repurposing: Confirmatory screen for BT-12 cells (AID 1347112); also: nearly all actives have a fitted effect of over 55% in size; also: potency is read from the fitted curve at half-maximal effect
Outline: as §1

[4] = qHTS of pediatric cancer cell lines to identify multiple opportunities for drug repurposing: Confirmatory screen for LAN-5 cells (AID 1347113); also: nearly all actives have a fitted effect of over 65% in size; also: potency is read from the fitted curve at half-maximal effect
Outline: as §1

[5] = qHTS of pediatric cancer cell lines to identify multiple opportunities for drug repurposing: Confirmatory screen for SJ-GBM2 cells (AID 1347116); also: nearly all actives have a fitted effect of over 60% in size; also: potency is read from the fitted curve at half-maximal effect
Outline: (§2)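 Viability measured as metabolically active cells via CellTiter-Glo luminescence following 48 hours of compound exposure, 11-point dilutions in confirmatory testing. 500-1,000 cells/well plated 5 hours before dosing; controls were DMSO and 2.3 µM bortezomib.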

[6] = qHTS of pediatric cancer cell lines to identify multiple opportunities for drug repurposing: Confirmatory screen for BT-37 cells (AID 1347117); also: nearly all actives have a fitted effect of over 55% in size; also: potency is read from the fitted curve at half-maximal effect
Outline: as §1

[7] = qHTS of pediatric cancer cell lines to identify multiple opportunities for drug repurposing: Confirmatory screen for MG 63 (6-TG R) cells (AID 1347119); also: nearly all actives have a fitted effect of over 55% in size; also: potency is read from the fitted curve at half-maximal effect
Outline: as §1

[8] = qHTS of pediatric cancer cell lines to identify multiple opportunities for drug repurposing: Confirmatory screen for control Hh wild type fibroblast cells (AID 1347121); also: nearly all actives have a fitted effect of over 70% in size
Outline: as §1

[9] = qHTS of pediatric cancer cell lines to identify multiple opportunities for drug repurposing: Confirmatory screen for U-2 OS cells (AID 1347122); also: nearly all actives have a fitted effect of over 65% in size; also: potency is read from the fitted curve at half-maximal effect
Outline: as §1

[10] = qHTS of pediatric cancer cell lines to identify multiple opportunities for drug repurposing: Confirmatory screen for Rh41 cells (AID 1347123); also: nearly all actives have a fitted effect of over 60% in size; also: potency is read from the fitted curve at half-maximal effect
Outline: as §1

[11] = qHTS of pediatric cancer cell lines to identify multiple opportunities for drug repurposing: Confirmatory screen for Rh18 cells (AID 1347125); also: nearly all actives have a fitted effect of over 55% in size; also: potency is read from the fitted curve at half-maximal effect
Outline: as §1

[12] = qHTS of pediatric cancer cell lines to identify multiple opportunities for drug repurposing: Confirmatory screen for Saos-2 cells (AID 1347127); also: nearly all actives have a fitted effect of over 60% in size; also: potency is read from the fitted curve at half-maximal effect
Outline: as §1

[13] = qHTS of pediatric cancer cell lines to identify multiple opportunities for drug repurposing: Confirmatory screen for OHS-50 cells (AID 1347128); also: potency is read from the fitted curve at half-maximal effect
Outline: as §1

[14] = qHTS of pediatric cancer cell lines to identify multiple opportunities for drug repurposing: Confirmatory screen for SK-N-SH cells (AID 1347129); also: nearly all actives have a fitted effect of over 60% in size; also: potency is read from the fitted curve at half-maximal effect
Outline: as §1

[15] = qHTS of pediatric cancer cell lines to identify multiple opportunities for drug repurposing: Confirmatory screen for A673 cells (AID 1347110); also: nearly all actives have a fitted effect of over 65% in size; also: potency is read from the fitted curve at half-maximal effect
Outline: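 Viability was read as ATP luminescence (CellTiter-Glo) after 48 h of compound exposure at 37 C in A673 cells seeded at 500-1,000/well. Titrations reached 46 uM final, with 11 points in the confirmatory screen. Concentration-response curves were fitted directly.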

[16] = qHTS of pediatric cancer cell lines to identify multiple opportunities for drug repurposing: Confirmatory screen for DAOY cells (AID 1347114); also: nearly all actives have a fitted effect of over 65% in size; also: potency is read from the fitted curve at half-maximal effect
Outline: as §2

[17] = qHTS of pediatric cancer cell lines to identify multiple opportunities for drug repurposing: Confirmatory screen for NB-EBc1 cells (AID 1347115); also: nearly all actives have a fitted effect of over 45% in size
Outline: as §1

[18] = qHTS of pediatric cancer cell lines to identify multiple opportunities for drug repurposing: Confirmatory screen for TC32 cells (AID 1347118)
Outline: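 Measured quantity: luminescence from CellTiter-Glo, reflecting metabolically active TC32 cells following 48 h of compound. Curves came straight from multi-point titrations, with 8 or 11 points in primary and 11 in confirmatory screening.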

[19] = qHTS of pediatric cancer cell lines to identify multiple opportunities for drug repurposing: Confirmatory screen for RD cells (AID 1347124)
Outline: as §1

[20] = qHTS of pediatric cancer cell lines to identify multiple opportunities for drug repurposing: Confirmatory screen for Rh30 cells (AID 1347126); also: nearly all actives have a fitted effect of over 55% in size; also: potency is read from the fitted curve at half-maximal effect
Outline: as §1

SMILES	Potency [1]	Potency [2]	Potency [3]	Potency [4]	Potency [5]	Potency [6]	Potency [7]	Potency [8]	Potency [9]	Potency [10]	Potency [11]	Potency [12]	Potency [13]	Potency [14]	Potency [15]	Potency [16]	Potency [17]	Potency [18]	Potency [19]	Potency [20]
CCC(=O)OCC(=O)[C@@]1(OC(=O)CC)[C@@H](C)C[C@@H]2[C@H]3CCC4=CC(=O)C=C[C@]4(C)[C@@]3(F)[C@@H](O)C[C@@]21C	inactive	inactive	inactive	inactive	inactive	inactive	inactive	inactive	inactive	14.7 µM (active)	inactive	inactive	inactive	20.9 µM (active)						
CCN(CCO)CCCOc1ccc2c(Nc3cc(CC(=O)Nc4cccc(F)c4)[nH]n3)ncnc2c1		0.104 µM (active)	inactive		inactive			inactive	inactive		inactive	inactive			10.4 µM (active)	inactive	inactive	0.0414 µM (active)	inactive	
COc1cc(CNC(=O)CCCCC=CC(C)C)ccc1O	inactive		inactive	inactive		inactive	inactive	inactive			inactive	inactive	inactive			inactive	inactive			
CCC[C@H](N[C@@H](C)C(=O)N1[C@@H]2CCCC[C@H]2C[C@H]1C(=O)O)C(=O)OCC	inactive	inactive	inactive	inactive	inactive	inactive	inactive	inactive	inactive	inactive				inactive		inactive	inactive			
CO[C@H]1/C=C\O[C@@]2(C)Oc3c(C)c(O)c4c(O)c(c(C=NN5CCN(C6CCCC6)CC5)c(O)c4c3C2=O)NC(=O)C(C)=CC=C[C@H](C)[C@H](O)[C@@H](C)[C@@H](O)[C@@H](C)[C@H](OC(C)=O)[C@H]1C	23.3 µM (active)	20.8 µM (active)		inactive	inactive	26.1 µM (active)	inactive	inactive	inactive	20.8 µM (active)	inactive	20.8 µM (active)		inactive						
CC1=C[C@@H]2[C@@H]([C@@H](O)C[C@@]3(C)[C@H]2C[C@@H](C)[C@]3(O)C(=O)CO)[C@@]2(C)Cc3cnn(-c4ccccc4)c3C=C12		9.27 µM (active)	inactive					inactive	inactive	23.3 µM (active)	inactive	inactive			23.3 µM (active)	inactive				inactive
COC1CCC(C(=O)c2ccc3nc4c(cc3c2)CCCO4)CC1 (stereo not given)	inactive	inactive	inactive	inactive	inactive	inactive		inactive			inactive	inactive	inactive	inactive		23.3 µM (active)	inactive		inactive	
CCCC1OC2C[C@@H]3[C@H]4CCC5=CC(=O)C=C[C@]5(C)[C@H]4C(O)C[C@]3(C)[C@]2(C(=O)CO)O1 (stereo not given in full)		26.1 µM (active)	inactive		1.47 µM (active)		inactive	inactive					inactive	inactive	inactive		inactive			
CC(C)n1c(C=C[C@H](O)C[C@H](O)CC(=O)O)c(-c2ccc(F)cc2)c2ccccc21		23.3 µM (active)		inactive	13.1 µM (active)	14.7 µM (active)	3.29 µM (active)		3.69 µM (active)	20.8 µM (active)	8.27 µM (active)	1.04 µM (active)	10.4 µM (active)	4.18 µM (active)	4.65 µM (active)	3.69 µM (active)		16.5 µM (active)		
Cc1ccc(C(=O)N(CCCN)[C@@H](c2nc3cc(Cl)ccc3c(=O)n2Cc2ccccc2)C(C)C)cc1		0.024 µM (active)	0.759 µM (active)			0.0537 µM (active)	0.0759 µM (active)	inactive	0.0603 µM (active)	0.024 µM (active)	inactive	0.0676 µM (active)		12.1 µM (active)	0.0076 µM (active)	0.012 µM (active)		0.0479 µM (active)		
Cc1cc(CS(=O)(=O)c2ccccc2)cc(OCc2ccc(CN3CCC[C@H]3CO)cc2)c1	inactive				inactive			inactive		16.5 µM (active)		inactive					inactive			
CCC(C)SSc1ncc[nH]1 (stereo not given)	18.5 µM (active)	8.27 µM (active)	23.3 µM (active)	13.1 µM (active)			20.8 µM (active)	inactive		9.27 µM (active)				16.6 µM (active)				13.1 µM (active)		
Cc1c(C(=O)Nc2ccc(N3C[C@@H](C)O[C@@H](C)C3)nc2)cccc1-c1ccc(OC(F)(F)F)cc1	inactive			inactive	inactive		10.4 µM (active)	inactive	18.5 µM (active)	16.5 µM (active)	inactive			inactive			inactive			
COc1ccc2c(c1)c(C1=C(c3c[nH]c4ccccc34)C(=O)NC1=O)cn2CCCN(C)C	20.8 µM (active)	8.27 µM (active)		16.5 µM (active)		23.3 µM (active)	inactive	inactive		20.8 µM (active)	inactive	inactive	23.3 µM (active)	16.6 µM (active)		23.3 µM (active)				2.33 µM (active)
